From PubChem BioAssay (NCATS) come the findings set out here.

Molecules are shown by their SMILES. “And” between values parts separate entries of the source, which are not always exact repeats. Identical values can stand only once. Results filed as inconclusive are left out. The source made the active and inactive calls. The call rests on the fitted dose curve.

One assay can be described thus: Cytotoxicity counterscreen for inhibitors of SARS-CoV-2 cell entry (AID 1645845). Further: nearly all actives have a fitted effect of over 50% in size. On activity change, negative = cytotoxicity: on the % scale 0 is the no-effect control and ±100 the full control effect. Conditions: cell viability (SARS-CoV-2 entry assay cells); series mostly up to 57.1 µM; activity change, negative = cytotoxicity: at the top concentration. In a few lines:
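Counterscreen run in the same HEK293-ACE2 line as the pseudotyped-particle entry assay, without particles. Viability after 48 h at 37 C was read as ATP luminescence, scaled between cell-containing and cell-free wells.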
For the compound `COC[C@@H](NC(C)=O)C(=O)NCc1ccccc1`, the compound was called inactive.
Still for that read-out and setting: the value for `C=C1CC[C@@]2(O)[C@H]3Cc4ccc(O)c5c4[C@@]2(CCN3CC2CC2)[C@H]1O5` was “inactive”; that for `NN=C(N)N` was “inactive”; that for `CC(C)NCC(O)c1ccccc1Cl` (configuration not stated) was “inactive”.
Turning to `CC(C)CC(N(C)C)C1(c2ccc(Cl)cc2)CCC1` (configuration not stated), the “activity change, negative = cytotoxicity” value is -14.8% (inactive).
Consider `C[C@]12CCC(=O)C(O)=C1CC[C@@H]1[C@@H]2CC[C@]2(C)C(=O)CC[C@@H]12`, for which the “activity change, negative = cytotoxicity” value was 3.6% [at 114 µM] (inactive).
`Cn1c(CCCC(=O)O)nc2cc(N(CCCl)CCCl)ccc21`: the Potency entry was “inactive”.
With `CC(C)(C)NCC(O)c1cc(Cl)c(N)c(Cl)c1` (configuration not stated), the compound was called inactive.
Regarding `CCC(COC(=O)c1cc(OC)c(OC)c(OC)c1)(c1ccccc1)N(C)C` (configuration not stated), the “activity change, negative = cytotoxicity” value was -10.1% (inactive).
On to `CCCC1CCCCN1` (configuration not stated), for which the compound was classed as inactive.
For the compound `C[C@]12CC[C@H]3[C@@H](CCC4=CC(=O)CC[C@@H]43)[C@@H]1CC[C@@H]2OC(=O)CCc1ccccc1`, the outcome was inactive.
As for `Cn1cc(C2=C(c3cn(C4CCN(Cc5ccccn5)CC4)c4ccccc34)C(=O)NC2=O)c2ccccc21`, the Potency result was “inactive”.
For `O=C1CC[C@@]2(O)[C@H]3Cc4ccc(O)c5c4[C@@]2(CCN3CC2CC2)[C@H]1O5`, the Potency entry is “inactive”.
With `CC(CCc1ccccc1)NC(C)C(O)c1ccc(O)cc1` (configuration not stated), the “activity change, negative = cytotoxicity” value is 0.903% (inactive).
In the case of `O=C(O)C(=O)c1cn(Cc2ccccc2)c2ccc(-c3ccc(OC(F)(F)F)cc3)cc12`, the result was inactive.
Consider `Cc1cccc(C)c1NC(=O)CN1CCCC1=O`, for which the “activity change, negative = cytotoxicity” value was 3.64% (inactive).
Take `Cc1cccc(C)c1NC1=NCCCS1`: the “activity change, negative = cytotoxicity” value is 3.97% (inactive).
As to `NCC1(CC(=O)O)CCCCC1`, the Potency result is “inactive”.
For `Cc1sc2c(c1C)C(c1ccc(Cl)cc1)=N[C@@H](CC(=O)OC(C)(C)C)c1nnc(C)n1-2`, the “activity change, negative = cytotoxicity” value is -8.52% (inactive).
As to `CNC(=O)c1ccc(N2C(=S)N(c3ccc(C#N)c(C(F)(F)F)c3)C(=O)C23CCC3)cc1F`, the “activity change, negative = cytotoxicity” value was -17% (inactive).
Regarding `Oc1ccc(Cl)cc1Cc1ccccc1`, the “activity change, negative = cytotoxicity” value is -15.9% (inactive).
Consider `O=[N+]([O-])c1cc([As](=O)(O)O)ccc1O`, for which the result was inactive.
In the case of `CC(C)=CC1C(C(=O)OCc2cccc(Oc3ccccc3)c2)C1(C)C` (configuration not stated), the “activity change, negative = cytotoxicity” value was 0.801% (inactive).
As for `N[C@@H]1C[C@H]1c1ccccc1`, the Potency result is “inactive”.
For `CCC(C(N)=O)N1CCCC1=O` (configuration not stated), the outcome was inactive.
As for `CC(=O)Nc1cc([As](=O)(O)O)ccc1O`, the result was inactive.
Consider `c1ccc2c(c1)Nc1ccccc1S2`, for which the “activity change, negative = cytotoxicity” value was -8.28% (inactive).
Regarding `NCC(O)c1ccc(O)cc1` (configuration not stated), the outcome was inactive.
The same measure, in the same setting: as for `OCCOc1ccccc1`, the entry is “inactive [at 114 µM]”.
Still for that read-out and setting: as for `CN1CCN(C(=O)O[C@H]2c3nccnc3C(=O)N2c2ccc(Cl)cn2)CC1`, the entry is “inactive”.
Take `FC(F)(F)c1cccc(C2=CCN(CCc3ccc4ccccc4c3)CC2)c1`: the “activity change, negative = cytotoxicity” value is 4.58% (inactive).

Another assay can be described thus: Primary qHTS to identify inhibitors of SARS-CoV-2 cell entry (AID 1645846). Further: nearly all actives have a fitted effect of over 45% in size. As to conditions: SARS-CoV-2 pseudovirus cell entry assay, luminescence; activity change, negative = inhibition: at 57.1 µM (top of the series) unless noted; series mostly up to 57.1 µM. In short, it runs like this:
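Entry measured by luciferase signal 48 h after adding SARS-CoV-2-S pseudotyped MLV particles to HEK293-ACE2 cells preincubated 1 h with compounds. Normalisation: bald particles and spike particles.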
A general note: In qHTS, concentration-response curves come from the screen itself.
As to `COC[C@@H](NC(C)=O)C(=O)NCc1ccccc1`, the call was inactive.
On the same count and under the same terms, the value for `C=C1CC[C@@]2(O)[C@H]3Cc4ccc(O)c5c4[C@@]2(CCN3CC2CC2)[C@H]1O5` was “inactive”.
Consider `C[C@@H]1O[C@@H](O[C@H]2C[C@@H](O)[C@]3(CO)[C@H]4[C@H](O)C[C@]5(C)[C@@H](C6=CC(=O)OC6)CC[C@]5(O)[C@@H]4CC[C@]3(O)C2)[C@H](O)[C@H](O)[C@H]1O`, for which the activity change, negative = inhibition was -97.3% and -94.1%.
Same read-out and setting: as for `NN=C(N)N`, the figure is 4.5%.
Regarding `CC(C)NCC(O)c1ccccc1Cl` (configuration not stated), the compound was called inactive.
For the compound `CC(C)CC(N(C)C)C1(c2ccc(Cl)cc2)CCC1` (configuration not stated), the activity change, negative = inhibition is 2.03%.
With `C[C@]12CCC(=O)C(O)=C1CC[C@@H]1[C@@H]2CC[C@]2(C)C(=O)CC[C@@H]12`, the “outcome” value is “inactive [at 114 µM]”.
`CC(C)(C)NCC(O)c1cc(Cl)c(N)c(Cl)c1` (configuration not stated): the activity change, negative = inhibition was determined as 0.184%.
`CCCC1CCCCN1` (configuration not stated): the outcome was inactive.
As for `C[C@]12CC[C@H]3[C@@H](CCC4=CC(=O)CC[C@@H]43)[C@@H]1CC[C@@H]2OC(=O)CCc1ccccc1`, the activity change, negative = inhibition is 2.01%.
The same measure, in the same setting: as for `O=C1CC[C@@]2(O)[C@H]3Cc4ccc(O)c5c4[C@@]2(CCN3CC2CC2)[C@H]1O5`, the figure is -8.92%; as for `O=C(O)C(=O)c1cn(Cc2ccccc2)c2ccc(-c3ccc(OC(F)(F)F)cc3)cc12`, -24.2%; as for `Cc1cccc(C)c1NC(=O)CN1CCCC1=O`, -12.8%.
Regarding `Cc1cccc(C)c1NC1=NCCCS1`, the activity change, negative = inhibition was -11.5%.
Still for that read-out and setting: the value for `NCC1(CC(=O)O)CCCCC1` was 1.13%; that for `NCC(CC(=O)O)c1ccc(Cl)cc1` (configuration not stated) was 0.754% [at 0.702 µM].
Same read-out and setting: as for `Cc1sc2c(c1C)C(c1ccc(Cl)cc1)=N[C@@H](CC(=O)OC(C)(C)C)c1nnc(C)n1-2`, the figure is -18.3%; as for `CNC(=O)c1ccc(N2C(=S)N(c3ccc(C#N)c(C(F)(F)F)c3)C(=O)C23CCC3)cc1F`, -17.3%.
On the same count and under the same terms, the value for `Oc1ccc(Cl)cc1Cc1ccccc1` was -21.8%; that for `O=[N+]([O-])c1cc([As](=O)(O)O)ccc1O` was -27.8%.
Regarding `CC(C)=CC1C(C(=O)OCc2cccc(Oc3ccccc3)c2)C1(C)C` (configuration not stated), the compound was called inactive.
With `N[C@@H]1C[C@H]1c1ccccc1`, the compound was called inactive and the activity change, negative = inhibition was -29.3%.
As for `CCC(C(N)=O)N1CCCC1=O` (configuration not stated), the activity change, negative = inhibition was -16.2%.
In the case of `C#CCN(C)[C@H](C)Cc1ccccc1`, the outcome was inactive and the activity change, negative = inhibition is -14%.
Take `CC(=O)Nc1cc([As](=O)(O)O)ccc1O`: the activity change, negative = inhibition is -7.63%.
As to `c1ccc2c(c1)Nc1ccccc1S2`, the outcome was inactive.
With `NCC(O)c1ccc(O)cc1` (configuration not stated), the outcome was inactive.
`C=C(C)[C@H]1Cc2c(ccc3c2O[C@@H]2COc4cc(OC)c(OC)cc4[C@@H]2C3=O)O1`: the activity change, negative = inhibition was -94.7%.
As to `CN1CCN(C(=O)O[C@H]2c3nccnc3C(=O)N2c2ccc(Cl)cn2)CC1`, the compound was called inactive.
